The values below come from the supplement of paper PMC12645437, “Orthogonal IMiD-Degron Pairs Induce Selective Protein Degradation in Cells” (ACS Chemical Biology, 2025).

In all, about 8,300 sequences were measured (“log2 fold change of degron read counts, EGFP-low vs EGFP+ sorted cells (limma voom), compound-induced degradation”: median about -1.1, highest 2% from about 3.2 on). Shown is part of a subset that was picked to be rich in the highest values.

This test addresses T1, CRBN, Q96SW2.
T1 chain: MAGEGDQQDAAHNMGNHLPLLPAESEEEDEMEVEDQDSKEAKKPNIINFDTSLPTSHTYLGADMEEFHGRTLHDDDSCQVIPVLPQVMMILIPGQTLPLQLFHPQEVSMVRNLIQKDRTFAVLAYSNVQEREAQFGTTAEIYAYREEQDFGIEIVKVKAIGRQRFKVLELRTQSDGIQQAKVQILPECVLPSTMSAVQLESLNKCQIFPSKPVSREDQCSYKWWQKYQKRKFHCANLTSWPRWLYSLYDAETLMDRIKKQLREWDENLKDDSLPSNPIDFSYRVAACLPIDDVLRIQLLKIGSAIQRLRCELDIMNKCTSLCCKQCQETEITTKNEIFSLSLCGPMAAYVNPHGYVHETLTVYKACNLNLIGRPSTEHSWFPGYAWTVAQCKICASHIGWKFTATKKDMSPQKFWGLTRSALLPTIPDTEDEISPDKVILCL
As to the kind of experiment: log2 fold change of degron read counts, EGFP-low vs EGFP+ sorted cells (limma voom), compound-induced degradation; higher = more compound-induced degradation of the degron-EGFP fusion; degrons are variants of IKZF1/3 zinc finger 2; compound dose not given here. The following applies: Jurkat, 18 h. As for the experimental part:
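Pooled library of 8380 IKZF3 ZF2 degron mutants (positions 146-167 varied within the IKZF3 130-189 degron; only the varied core is printed, flanks not printed) fused to EGFP with IRES-mCherry, lentivirally expressed in Jurkat cells. mCherry+ cells were treated with one IMiD compound for 18 h (dose not stated) and FACS-sorted into EGFP-low and EGFP+ populations. Degron sequences were counted by NGS, and log2FC (EGFP-low vs EGFP+) was estimated by limma voom over 3 biological replicates.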

Where [1] appears, read: compound: compound 19 (5-tert-butyl-thalidomide).
The mark [2] stands for this setting: compound: compound 22 (5-morpholino-thalidomide).
[3] abbreviates: compound: compound 33 (diphenyl IMiD analogue).
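Further: pooled lentiviral library of zinc finger degron-EGFP fusions in mCherry-positive Jurkat cells, FACS-sorted after compound exposure, with degron abundance counted by next-generation sequencing.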

Take FICEQCGAIFTQKGNLLRHIKL [46F_47I_49E_50Q_52G_53A_54I_55F_67L_, Q9UKT9]: the “log2 fold change of degron read counts” value under setting [1] was -2.04, the “log2 fold change of degron read counts” value under setting [2] is -1.4, the “log2 fold change of degron read counts” value under setting [3] is -0.144 and the “log2 fold change of degron read counts” value (compound: thalidomide) was -0.929.

For the sequence FMCEICGRLFTQKGNLLRHIKL [46F_47M_49E_50I_52G_53R_54L_55F_67L_, Q9UKT9], the “log2 fold change of degron read counts” value runs as follows: under setting [1], -2.26; under setting [2], -3.02; under setting [3], -1.18; (compound: thalidomide) -0.917.

On to FNCPICGHCFTQKGNLLRHIKL [46F_47N_49P_50I_52G_53H_54C_55F_67L_, Q9UKT9], for which the “log2 fold change of degron read counts” value under setting [1] is -2.1, the “log2 fold change of degron read counts” value under setting [2] was -3.11, the “log2 fold change of degron read counts” value under setting [3] was -1.84 and the “log2 fold change of degron read counts” value (compound: thalidomide) is -2.15.

For FNCDICGAWFTQKGNLLRHIKL [46F_47N_49D_50I_52G_53A_54W_55F_67L_, Q9UKT9], the “log2 fold change of degron read counts” value is -1.24 under setting [1], -2.06 under setting [2], -2.22 under setting [3] and -2.05 (compound: thalidomide).

Regarding FGCPVCGASFTQKGNLLRHIKL [46F_47G_49P_50V_52G_53A_54S_55F_67L_, Q9UKT9], the “log2 fold change of degron read counts” value by setting is: under setting [1], 3.39; under setting [2], 2.36; under setting [3], 2.57; (compound: thalidomide) 1.08.

Take FKCPVCGASFTQKGNLLRHIKL [46F_47K_49P_50V_52G_53A_54S_55F_67L_, Q9UKT9]: the “log2 fold change of degron read counts” value is 1.07 under setting [1], -1.4 under setting [2], -1.51 under setting [3] and 0.152 (compound: thalidomide).

For the sequence FMCPVCGASFTQKGNLLRHIKL [46F_47M_49P_50V_52G_53A_54S_55F_67L_, Q9UKT9], the “log2 fold change of degron read counts” value runs as follows: under setting [1], 1.06; under setting [2], 2.04; under setting [3], 2.75; (compound: thalidomide) 2.02.

Turning to FECPVCGASFTQKGNLLRHIKL [46F_47E_49P_50V_52G_53A_54S_55F_67L_, Q9UKT9], the “log2 fold change of degron read counts” value is, setting by setting: under setting [1], 1.95; under setting [2], -0.732; under setting [3], 2.2; (compound: thalidomide) 2.9.

Turning to FNCPVCGASFTQKGNLLRHIKL [46F_47N_49P_50V_52G_53A_54S_55F_67L_, Q9UKT9], the “log2 fold change of degron read counts” value is 2.78 under setting [1], 1.17 under setting [2], 1.06 under setting [3] and 0.433 (compound: thalidomide).

In the case of FDCPVCGASFTQKGNLLRHIKL [46F_47D_49P_50V_52G_53A_54S_55F_67L_, Q9UKT9], the “log2 fold change of degron read counts” value under setting [1] stood at 2.73, the “log2 fold change of degron read counts” value under setting [2] amounted to 0.654, the “log2 fold change of degron read counts” value under setting [3] was determined as 1.35 and the “log2 fold change of degron read counts” value (compound: thalidomide) was determined as 1.92.

For FFCPVCGASFTQKGNLLRHIKL [46F_47F_49P_50V_52G_53A_54S_55F_67L_, Q9UKT9], the “log2 fold change of degron read counts” value was found to be 3.04 under setting [1], 3.18 under setting [2], 2.27 under setting [3] and 1.42 (compound: thalidomide).

Turning to FTCPVCGASFTQKGNLLRHIKL [46F_47T_49P_50V_52G_53A_54S_55F_67L_, Q9UKT9], the “log2 fold change of degron read counts” value under setting [1] came out at 1.45, the “log2 fold change of degron read counts” value under setting [2] amounted to 2.72, the “log2 fold change of degron read counts” value under setting [3] turned out to be 2.67 and the “log2 fold change of degron read counts” value (compound: thalidomide) worked out at 2.79.

On to FQCPVCGASFTQKGNLLRHIKL [46F_47Q_49P_50V_52G_53A_54S_55F_67L_, Q9UKT9], for which the “log2 fold change of degron read counts” value was found to be 2.35 under setting [1], 2.72 under setting [2], 2.38 under setting [3] and 3.6 (compound: thalidomide).

In the case of FSCPVCGASFTQKGNLLRHIKL [46F_47S_49P_50V_52G_53A_54S_55F_67L_, Q9UKT9], the “log2 fold change of degron read counts” value is, setting by setting: under setting [1], 3.33; under setting [2], 2.24; under setting [3], 2.42; (compound: thalidomide) 1.71.

As for FACPVCGASFTQKGNLLRHIKL [46F_47A_49P_50V_52G_53A_54S_55F_67L_, Q9UKT9], the “log2 fold change of degron read counts” value is, setting by setting: under setting [1], 3.54; under setting [2], 2.15; under setting [3], 1.39; (compound: thalidomide) 1.39.

Turning to FVCPVCGASFTQKGNLLRHIKL [46F_47V_49P_50V_52G_53A_54S_55F_67L_, Q9UKT9], the “log2 fold change of degron read counts” value by setting is: under setting [1], 0.217; under setting [2], 2.83; under setting [3], 2.01; (compound: thalidomide) 2.79.

Turning to FSCNICGATFTQKGNLLRHIKL [46F_47S_49N_50I_52G_53A_54T_55F_67L_, Q9UKT9], the “log2 fold change of degron read counts” value under setting [1] came to 0.862, the “log2 fold change of degron read counts” value under setting [2] turned out to be 1.72, the “log2 fold change of degron read counts” value under setting [3] was found to be 1.81 and the “log2 fold change of degron read counts” value (compound: thalidomide) turned out to be 0.773.

Consider FRCSVCGHPFTQKGNLLRHIKL [46F_47R_49S_50V_52G_53H_54P_55F_67L_, Q9UKT9], for which the “log2 fold change of degron read counts” value was -1.61 under setting [1], 0.0411 under setting [2], -0.252 under setting [3] and -0.256 (compound: thalidomide).

For LDCNQCGFVCTQKGNLLRHIKL [46L_47D_49N_50Q_52G_53F_54V_55C_67L_, Q9UKT9], the “log2 fold change of degron read counts” value runs as follows: under setting [1], -1.84; under setting [2], -2.2; under setting [3], -2.2; (compound: thalidomide) -1.82.

Consider FDCNVCGASFTQKGNLLRHIKL [46F_47D_49N_50V_52G_53A_54S_55F_67L_, Q9UKT9], for which the “log2 fold change of degron read counts” value under setting [1] was -0.855, the “log2 fold change of degron read counts” value under setting [2] was -1.38, the “log2 fold change of degron read counts” value under setting [3] was -1.21 and the “log2 fold change of degron read counts” value (compound: thalidomide) is -0.475.

For FDCEICGRTFTQKGNLLRHIKL [46F_47D_49E_50I_52G_53R_54T_55F_67L_, Q9UKT9], the “log2 fold change of degron read counts” value is -2.33 under setting [1], -3.04 under setting [2], -1.56 under setting [3] and -1.64 (compound: thalidomide).

Regarding FRCEICGRSFTQKGNLLRHIKL [46F_47R_49E_50I_52G_53R_54S_55F_67L_, Q9UKT9], the “log2 fold change of degron read counts” value under setting [1] was -2.18, the “log2 fold change of degron read counts” value under setting [2] is -2.81, the “log2 fold change of degron read counts” value under setting [3] was -0.226 and the “log2 fold change of degron read counts” value (compound: thalidomide) is -0.504.

FECNICGAIFTQKGNLLRHIKL [46F_47E_49N_50I_52G_53A_54I_55F_67L_, Q9UKT9]: the “log2 fold change of degron read counts” value is, setting by setting: under setting [1], -2.22; under setting [2], -1.59; under setting [3], 0.523; (compound: thalidomide) 1.84.

For the sequence FLCPVCGASFTQKGNLLRHIKL [46F_47L_49P_50V_52G_53A_54S_55F_67L_, Q9UKT9], the “log2 fold change of degron read counts” value reads like this: under setting [1], 0.819; under setting [2], -0.0304; under setting [3], 1.62; (compound: thalidomide) 1.37.

For the sequence FECDVCGASFTQKGNLLRHIKL [46F_47E_49D_50V_52G_53A_54S_55F_67L_, Q9UKT9], the “log2 fold change of degron read counts” value under setting [1] was -0.176, the “log2 fold change of degron read counts” value under setting [2] was -2.77, the “log2 fold change of degron read counts” value under setting [3] is -0.519 and the “log2 fold change of degron read counts” value (compound: thalidomide) is -0.688.

For the sequence FWCPVCGASFTQKGNLLRHIKL [46F_47W_49P_50V_52G_53A_54S_55F_67L_, Q9UKT9], the “log2 fold change of degron read counts” value amounted to 3.31 under setting [1], 3.48 under setting [2], 2.42 under setting [3] and 1.35 (compound: thalidomide).

Turning to FWCDVCGASFTQKGNLLRHIKL [46F_47W_49D_50V_52G_53A_54S_55F_67L_, Q9UKT9], the “log2 fold change of degron read counts” value is 2.69 under setting [1], 3.48 under setting [2], 1.06 under setting [3] and -0.779 (compound: thalidomide).

For FICPVCGASFTQKGNLLRHIKL [46F_47I_49P_50V_52G_53A_54S_55F_67L_, Q9UKT9], the “log2 fold change of degron read counts” value under setting [1] was -0.331, the “log2 fold change of degron read counts” value under setting [2] stood at 2.74, the “log2 fold change of degron read counts” value under setting [3] was 2.17 and the “log2 fold change of degron read counts” value (compound: thalidomide) worked out at 2.62.

FCCPVCGASFTQKGNLLRHIKL [46F_47C_49P_50V_52G_53A_54S_55F_67L_, Q9UKT9]: the “log2 fold change of degron read counts” value stood at 3.07 under setting [1], 2.44 under setting [2], 2.49 under setting [3] and 2.37 (compound: thalidomide).

FYCPVCGASFTQKGNLLRHIKL [46F_47Y_49P_50V_52G_53A_54S_55F_67L_, Q9UKT9]: the “log2 fold change of degron read counts” value reads like this: under setting [1], 3.09; under setting [2], 3.3; under setting [3], 2.34; (compound: thalidomide) 1.12.

For the sequence FHCPVCGASFTQKGNLLRHIKL [46F_47H_49P_50V_52G_53A_54S_55F_67L_, Q9UKT9], the “log2 fold change of degron read counts” value amounted to 2.48 under setting [1], 2.53 under setting [2], 2.04 under setting [3] and 0.495 (compound: thalidomide).

Regarding FVCDVCGASFTQKGNLLRHIKL [46F_47V_49D_50V_52G_53A_54S_55F_67L_, Q9UKT9], the “log2 fold change of degron read counts” value under setting [1] is -1.45, the “log2 fold change of degron read counts” value under setting [2] is 1.32, the “log2 fold change of degron read counts” value under setting [3] was found to be 0.282 and the “log2 fold change of degron read counts” value (compound: thalidomide) is 0.656.
